Assay outcomes deposited in PubChem BioAssay by National Center for Advancing Translational Sciences (NCATS).
BLM inh – Bloom syndrome helicase (human) inhibition | recombinant BLM DNA unwinding, fluorescence dequenching | P54132 | AID 2528 | Potency, µM (top dose mostly 56.1 µM), for inactives: at the top dose activity change, negative = inhibition, usual class: inhibitors | 350,000 tested, 0.2% active;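 note: plate controls were vehicle for no effect and no enzyme for full effect; nearly all actives have a fitted effect of over 35% in size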
RECQ1 inh – blocks DNA unwinding by human RECQ1 | P46063 | RECQ1 DNA unwinding, red fluorescence kinetic read | Potency, µM (top dose mostly 57.3 µM), inactives show top-dose activity, negative = inhibition, most hits filed as inhibitors | 240,000 tested, 0.54% active | AID 2549;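 note: plate controls were vehicle for no effect and no enzyme for full effect; nearly all actives have a fitted effect of over 30% in size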
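50 nM RECQ1T1 preincubated 15 min with compound in Tris pH 8.0 buffer with MgCl2, DTT, Tween-20 and 2.5 ug/ml poly(dI-dC); started with 200 nM TAMRA/BHQ-2 forked duplex and 2 mM ATP. Unwinding read as fluorescence (525/598 nm), two reads 2 h apart.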
Tb PGK inh – T. brucei PGK inhibition; P07378; PGK/GAPDH coupled, Kinase-Glo luminescence, 60 min; Potency, µM (top dose mostly 57.5 µM), for the others: at the top dose activity change, negative = inhibition, usual class: inhibitors; 380,000 tested, 0.043% active; note: nearly all actives have a fitted effect of over 60% in size
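Recombinant glycosomal PGK reaction used 1,3-bisphosphoglycerate generated in-well by GAPDH (100nM final) in 100mM TEA pH 7.6, 5mM MgCl2, 0.01% Tween-20. After 60 minutes at room temperature, ATP was read by Kinase-Glo Plus luminescence end-point.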
APE1 inh – blocks human APE1 abasic DNA cleavage; 350,000 tested, 0.35% active; AID 2517; recombinant APE1, TAMRA/BHQ-2 abasic DNA cleavage fluorescence; Potency, µM (top dose mostly 65.8 µM), without a hit: at the top dose activity change, negative = inhibition, most hits filed as inhibitors;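 note: plate controls were vehicle for no effect and reference inhibitor for full effect; nearly all actives have a fitted effect of over 55% in size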
Target sequence (P27695 whole entry, looked up): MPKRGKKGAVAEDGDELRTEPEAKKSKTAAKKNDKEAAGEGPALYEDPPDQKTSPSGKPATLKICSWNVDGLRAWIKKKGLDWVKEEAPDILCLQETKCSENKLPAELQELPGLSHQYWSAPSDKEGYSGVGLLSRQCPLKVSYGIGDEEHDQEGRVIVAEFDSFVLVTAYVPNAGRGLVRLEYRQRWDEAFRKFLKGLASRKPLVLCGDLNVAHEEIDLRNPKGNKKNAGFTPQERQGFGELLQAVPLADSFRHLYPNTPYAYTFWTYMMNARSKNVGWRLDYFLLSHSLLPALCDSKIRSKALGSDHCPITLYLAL
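Enzyme (0.75 nM final) and test compound are incubated 15 min at room temperature before adding 50 nM quenched THF abasic-site duplex. Cleavage dequenches TAMRA, followed at 525/598 nm over three reads one minute apart.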
FEN1 inh – blocks human flap endonuclease 1; 390,000 tested, 0.35% active; Recombinant FEN1 flap cleavage, fluorescence, 15 min; AID 588795; P39748; Potency, µM (series often up to 114 µM), for inactives: at the top dose activity change, negative = inhibition, actives largely listed as inhibitors; note: nearly all actives have a fitted effect of over 65% in size
Target sequence (P39748 whole entry, looked up): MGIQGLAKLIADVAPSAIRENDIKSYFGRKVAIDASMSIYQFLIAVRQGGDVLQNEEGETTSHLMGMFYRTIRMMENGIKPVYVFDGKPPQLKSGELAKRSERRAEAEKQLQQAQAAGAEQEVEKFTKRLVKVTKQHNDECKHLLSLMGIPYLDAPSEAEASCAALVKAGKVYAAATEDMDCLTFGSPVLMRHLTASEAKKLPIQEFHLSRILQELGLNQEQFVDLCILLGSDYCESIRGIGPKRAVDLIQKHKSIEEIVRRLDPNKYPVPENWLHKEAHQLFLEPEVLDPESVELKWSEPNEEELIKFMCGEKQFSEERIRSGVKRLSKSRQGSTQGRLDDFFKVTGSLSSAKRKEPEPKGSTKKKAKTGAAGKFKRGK
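Steps: FEN1 (10 nM) dispensed; compound added by pin tool; 15 min at room temperature; substrate added to 50 nM final; reads at 0 min and 15 min; data normalized and fitted (four-parameter Hill).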
* = called active by the depositor; i = inactive; ? = inconclusive; / = no result shown; ! = a repeat was not active; [ ] = dose if it differs, or a comment. Shown are actives, neighbours in structure and some others; about 0.74% of the full set was active somewhere. Calls come from the whole dose curve; as a rule, active = well fitted curve in the direction sought with a large enough effect; inconclusive = small, poorly fitted or top-dose-only effect, or another doubt; inactive = no such curve, though single readings can be large; an effect the other way counts as inactive or inconclusive. Unless noted, % is set by controls: 0 for no effect and ±100 for the full control effect; potency is the fitted concentration of half-maximal effect.

SMILES	BLM inh	RECQ1 inh	Tb PGK inh	APE1 inh	FEN1 inh
CCOc1cc(/C=C2/SC(=S)N(CC3CCCO3)C2=O)ccc1O (stereo not given)	-13%	14µM*	-15%	-10%	-33%
CC(=O)O[C@H]1CSC[C@H]1NC(=O)c1ccccc1	-4%	-6%	-5%	5%	5%
C=C(C)C(=O)Nc1cccc(C2=NOC3(C2)C[C@H](C(N)=O)N(C(=O)c2ccccc2)C3)c1 (stereo not given in full)	1%	i	11µM*	-5%	-17%
COc1ccccc1-c1nc(C#N)c(N2CCN(c3cccc(Cl)c3)CC2)o1	-5%	-5%	-4%	2%	-21%
N#Cc1c(-c2ccccc2)nc(SCC(=O)N2c3ccccc3Sc3ccccc32)[nH]c1=O	-18%	-8%	-16%	-9%	89µM*
Cc1ccc(N2CC(C(=O)NCCC(C)C)CC2=O)cc1 (stereo not given)	-1%	-3%	i	3%	9%
COc1ccc2c(c1)CCc1c-2nc2ccccc2c1N1CCOCC1	55%	18%	-1%	?	50µM*
Cc1ccc(NC(=O)C2CCN(c3nnc(C)c4c(C)n(-c5ccccc5)nc34)CC2)c(Cl)c1	2%	/	i	/	8%
CCOC(=O)c1ccc(NC(=S)N2CCSC2c2ccc(OC)cc2)cc1 (stereo not given)	-4%	-16%	i	5%	5%
C[C@]12CC[C@@H]3c4ccc(O)cc4CC[C@H]3[C@@H]1CC[C@@H]2O	-7%	32µM*!	-10%	2%	-2%
CN1C(=O)C(=C2CCCCCC2)SC1=S	-2%	-1%	-11%	-3%	4%
CC(C)CN(CC(C)C)c1nc(N)c(C#N)c(CC#N)c1C#N	-8%	28µM*	-7%	12%	1%
Cn1c(CNS(=O)(=O)c2ccc(Cl)cc2)cc(=O)n(C)c1=O	1%	/	-5%	22%	17%
CCc1nc(NCCCn2ccnc2)c2oc3ccccc3c2n1	5%	-3%	i	9%	-7%
CSc1nc(N)nc(SC2C=CCCC2)c1C#N (stereo not given)	-5%	-6%	0%	2%	5%
NS(=O)(=O)c1ccc(-c2ccc(/C=C3\NC(=S)NC3=O)o2)cc1	-6%	/	-9%	-15%	50µM*
COC(=O)c1cc(C(=O)OC)cc(-n2c(C)cc(C=O)c2C)c1	0%	i	-7%	-3%	1%
C/C=C\C(=O)Nc1cccc(C2=NOC3(C2)C[C@@H](C(N)=O)N(C(=O)C2(C)CC2)C3)c1 (stereo not given in full)	-2%	-4%	-6%	-8%	0%
CCC(C)c1ccccc1NC(=O)C(C)Sc1n[nH]c(N)n1 (stereo not given)	/	/	-6%	3%	7%
O=C(OC(C(=O)O)C(OC(=O)c1ccccc1)C(=O)NCc1ccccc1)c1ccccc1 (stereo not given)	-3%	-8%	2%	14%	-10%
Cc1ccc(C2CC(=O)Oc3cc4c(cc32)OCO4)cc1 (stereo not given)	-18%[75.6 µM]	32µM*	/	?	/
CCOC(=O)C1=C(CSc2nc(-c3ccccc3)ccc2C#N)OC(N)=C(C#N)C1c1ccc(OC)cc1 (stereo not given)	-13%	10µM*	-11%	-9%	?
COc1ccc(OC)c(Nc2nc(NCc3ccco3)c3ccccc3n2)c1	28µM*	/	i	-8%	?
Cc1nnc(SCC(=O)NCc2ccco2)[nH]c1=O	10%	-18%	-19%	25µM*	1%
Cc1ccc(N=Cc2cccc(O)c2O)c(C)c1	-21%	-13%	/	-11%	4.5µM*
SMILES	BLM inh	RECQ1 inh	Tb PGK inh	APE1 inh	FEN1 inh
Cc1ccccc1NC1=C/C(=N\S(=O)(=O)c2cccs2)c2ccccc2C1=O	20µM*	-4%	-22%	-8%	-3%
COc1cc(-c2csc(N3CCOCC3)n2)cc(OC)c1OC	-12%	i	i	-6%	13%
O=C1NN(c2ccccc2)C(=O)/C1=C/c1ccc(-c2ccc(C(=O)O)cc2)o1	-7%	/	-18%	-32%	50µM*
O=C(NCCc1ccc(Cl)cc1)C(=O)NCC(c1ccco1)S(=O)(=O)c1cccs1 (stereo not given)	-2%	/	i	/	21%
CN1C(=O)/C(=C/c2ccc(C(=O)Nc3ccc(O)cc3C(=O)O)cc2)SC1=S	-12%	/	-18%	24µM*	?
Cc1c(C(=O)NCc2cccc(Br)c2)oc2ccc3c(c12)C(=O)CC(C)(C)O3	-12%	/	/	/	89µM*
Cc1cc(N(C)C)cc(C)c1/C=C/c1ccnc2ccccc12	/	/	/	/	-13%
O=c1ccc(NS(=O)(=O)c2ccccc2Cl)cn1Cc1ccc(Cl)c(Cl)c1	-3%	-2%	-7%	-6%	71µM*
COc1ccc(OC)c(-c2nc3cc4ccccc4cc3nc2-c2ccccc2)c1	-11%	3.2µM*	/	-6%	-4%
CC(=O)Oc1cc(C(=O)OCC(=O)NC23CC4CC(CC(C4)C2)C3)cc(OC(C)=O)c1OC(C)=O	/	/	?	/	14µM*
Cc1cccc(-n2c(O)c(C=Nc3ccccc3O)c3ccccc3c2=O)n1	16µM*	-28%	i	?	?
CN(C)c1ccc(C=c2c3cc(O)ccc3n3c2cc(-c2ccccc2)[n+]3C)cc1	/	/	i	/	7.9µM*
CCCn1nc(C(=O)Nc2cccc(S(=O)(=O)N(C)c3ccccc3)c2)c2ccccc2c1=O	/	/	7%	-6%	0%
COc1ccc(C(=O)NCc2ccc(C)cc2)cc1S(=O)(=O)N1CCOCC1	/	/	-4%	/	/
Cc1ccc2c(nc3s/c(=C\c4ccc(-c5ccccc5C(=O)O)o4)c(=O)n32)c1C	-7%	/	-6%	?	-23%
C=CCN1C(=O)/C(=C/C=C2/N(CC)c3ccc(S(=O)(=O)N(C)C)cc3N2CC)SC1=S	10µM*	4µM*	-16%	?	?
Cc1noc(C)c1NC(=O)N(C)C[C@H]1Oc2c(NC(=O)Cc3ccccc3)cccc2C(=O)N([C@H](C)CO)C[C@@H]1C	/	/	5%	7%	17%
CCC(C)[C@H](NC(=O)C1CCC(CNC(=O)[C@@H]2CCCN2C(=O)OC(C)(C)C)CC1)C(=O)O (stereo not given in full)	-9%	/	3%	150µM*	-7%
O=C(O)c1cccc(Cn2c(Cl)c(/C=N/Nc3ccccc3)sc2=O)c1	?	32µM*	3%	18%	-6%
O=C(O)CSc1nnc(COc2ccc([N+](=O)[O-])cc2)n1-c1ccccc1	-3%	12%	3%	-1%	-2%
COc1ccc(OC)c(C2=NOC(C(=O)NCc3ccccn3)C2)c1 (stereo not given)	0%	-1%	-1%	7%	-5%
C[C@@]12CC[C@@H]3c4ccc(O)cc4CC[C@H]3[C@H]1CC[C@H]2O	-7%[21.4 µM]	i	/	4%[21 µM]	/
COc1ccc(Cl)cc1NC(=O)COC(=O)/C=C/c1c(C)nn(C2CCS(=O)(=O)C2)c1Cl (stereo not given)	-4%	-5%	i	-6%	15%
